# Assay results taken from PubChem BioAssay AID687041 (Broad Institute, 2013).
# Entries with a potency or affinity are not part of this list. Active and inactive are the calls of the source.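 The calls were made as follows: active = compounds lowering miR-122 whose fitted half-maximal concentration is at most twice the top tested dose; inconclusive = flat fit with moderate reduction, or poor fit quality; inactive = the rest.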
# Test: endogenous miR-122 level reduction, dose response, orthogonal assay for miR-122 inhibitor project, cell-based, Huh7, RT-qPCR, dry powder (AID 687041)
# Settings: Huh7 miR-122 level, 48 h; series mostly up to 35 µM
structure (smiles),measurement,value
O=C(CN1CCOCC1)Nc1ccc(Br)cc1C(=O)c1ccccc1,outcome,inactive
